PubChem BioAssay AID504332 (National Center for Advancing Translational Sciences (NCATS), 2011)
The campaign covered roughly 350,000 compounds. About 31,000 (8.9%) were called active. Inconclusive results (about 15%) are left out. The sample as a whole holds a higher share of actives than the screen did. Unmarked numbers belong to inactive results. Calls come from the whole dose curve; as a rule, active = well fitted inhibition curve with a large enough effect; inconclusive = small, poorly fitted or top-dose-only effect; inactive = no such curve, though single readings can be large or run the other way.

biological target: Histone-lysine N-methyltransferase EHMT2 (Homo sapiens) (UniProt Q96KQ7); test: qHTS Assay for Inhibitors of Histone Lysine Methyltransferase G9a; details: G9a H3K9 monomethylation, AlphaScreen, 2 h; series mostly up to 59 µM; activity, negative = inhibition: at the top concentration; note: nearly all actives have a fitted effect of over 75% in size
Sequence (Q96KQ7 913-1193 limits assumed): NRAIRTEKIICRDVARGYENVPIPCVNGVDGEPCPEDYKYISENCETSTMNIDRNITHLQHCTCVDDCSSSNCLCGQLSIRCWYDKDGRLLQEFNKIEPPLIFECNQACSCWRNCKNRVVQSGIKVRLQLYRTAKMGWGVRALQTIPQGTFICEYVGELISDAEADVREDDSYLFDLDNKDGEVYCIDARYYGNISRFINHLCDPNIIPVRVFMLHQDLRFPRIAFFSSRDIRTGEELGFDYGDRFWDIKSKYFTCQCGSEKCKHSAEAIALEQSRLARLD
In short: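 AlphaScreen read-out: biotin-H3K9 peptide (500 nM) methylation by 20 nM enzyme with 20 uM SAM, 2 h at room temperature after 15 min compound preincubation; anti-monomethyl H3K9 antibody plus donor/acceptor beads, 10 min dark.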
% is set by controls: 0 for no effect and ±100 for the full control effect; potency is the fitted concentration of half-maximal effect.

| SMILES | activity, negative = inhibition | Potency |
| --- | --- | --- |
| Cc1cccc(N2CCN(c3c(CN4CCCC4)c(=O)oc4ccccc34)CC2)c1C | -1.43% | – |
| CCn1c(Cc2ccc(OC)cc2)nnc1SCC(=O)Nc1ccc(N2CCOCC2)cc1 | 6.79% [at 102 µM] | – |
| COc1ccc(OCc2n[nH]c(=S)n2N)cc1 | – | 1.78 µM (active) |
| O=C(CCNC(=O)c1ccc(Cl)cc1)NC1CCCc2ccccc21 (centres undefined) | 15.5% [at 2.33 µM] | – |
| COc1ccc(NS(=O)(=O)c2cc(NC(=O)COc3ccccc3F)ccc2OC)cc1 | 30.6% [at 12.7 µM] | – |
| Cc1ccc(-c2cn3cc(C)ccc3n2)cc1 | -0.22% | – |
| COc1ccc(S(=O)(=O)N2CCOCC2)cc1NC(=O)Cc1c(F)cccc1Cl | 17.5% [at 12.7 µM] | – |
| CCCCn1c(=S)[nH]c2ncccc2c1=O | 17.8% [at 2.33 µM] | – |
| COc1ccc(S(=O)(=O)N2CCCC(C(=O)N3CCN(C)CC3)C2)cc1C (centres undefined) | 3.75% | – |
| O=C(CN1CCOCC1)Nc1cc(Cl)ccc1Cl | 53.9% | – |
| CC(=O)N1CCCc2cc(S(=O)(=O)N3CCC(C(=O)NC4CCCCC4)CC3)ccc21 | 14.6% | – |
| COc1ccc(-n2nc(C(=O)NCC(=O)N3CCCCCC3)c3ccccc3c2=O)cc1Cl | -1.41% [at 102 µM] | – |
| CC(NC(=O)c1ccc(S(=O)(=O)Nc2ccccc2)cc1)c1ccc(S(N)(=O)=O)cc1 (centres undefined) | -4.66% | – |
| CCCN1CCc2nc(N3CCN(C)CC3)ncc2C1 | 52.1% | – |
| Cc1ccc([C@@H]2CC=C(C(=O)O)[C@H](c3cccc(Cl)c3)N2S(=O)(=O)c2ccc(C)cc2)cc1 | 3.76% [at 2.33 µM] | – |
| O=C(NC(Cc1c[nH]c2ccccc12)C(=O)O)/C(=C/c1ccco1)NC(=O)c1ccccc1 (centres undefined) | – | 28.2 µM (active) |
| CC(C)Nc1ccc(-n2nc3ccccc3[n+]2[O-])cc1 | 12.3% [at 102 µM] | – |
| Fc1ccc(CN2CCc3nc(Nc4ccccc4)ncc3C2)cc1F | -40.7% | – |
| COc1ccccc1CNC(=O)CCCN1C(=O)NC2(CCCC2)C1=O | -40.6% [at 102 µM] | – |
| COc1ccc(NC(=O)CSc2nc3ccccc3c(=O)n2C)cc1 | 7.85% [at 0.501 µM] | – |
| CN1C(=O)C2(OCCCO2)c2cc(Cl)ccc21 | 19.4% [at 102 µM] | – |
| COc1ccccc1-c1cnn2c(N3CCOCC3)cc(C)nc12 | 26.6% [at 102 µM] | – |
| COc1ccccc1CNC(=O)c1ccc(-n2c(C)cc3c2CCCC3)cc1 | -4.16% | – |
| COc1cc(C(C)=O)ccc1OC(C)C(=O)Nc1ccc(S(=O)(=O)N2CCCC2)cc1 (centres undefined) | 9.79% [at 12.7 µM] | – |
| COc1ccc(OC)c(C(c2nnnn2C(C)(C)C)N2CCc3ccccc3C2)c1 (centres undefined) | – | 50.1 µM (active) |

| SMILES | activity, negative = inhibition | Potency |
| --- | --- | --- |
| CCOc1cc(C(=O)Nc2nnc3n2CCS3)cc(OCC)c1OCC | 35.3% | – |
| COc1ccc(-c2nnc(SCC(=O)NC3CCCCC3)o2)cc1OC | 5.72% [at 102 µM] | – |
| NS(=O)(=O)c1ccc(CNC(=O)c2cccc(Oc3ccccc3)c2)cc1 | 12% [at 102 µM] | – |
| Oc1ccccc1-c1nc(/C=C/c2ccc(F)cc2)no1 | -6.97% | – |
| CCOCC(=O)Nc1ncc(S(=O)(=O)c2ccc([N+](=O)[O-])cc2)s1 | – | 35.5 µM (active) |
| O=C(CCC(=O)N1CCN(S(=O)(=O)c2ccccc2)CC1)NC1CCCc2ccccc21 (centres undefined) | 11.3% | – |
| CCc1ccccc1NC(=O)CN(C)C(=O)c1cc(C2CC2)nn1-c1ccccc1 | 14.2% [at 12.7 µM] | – |
| Cc1ccc(CNC(=O)C2(C(F)(F)F)C/C(=C\Cc3ccccc3)CCCO2)o1 (centres undefined) | – | 28.2 µM (active) |
| CCOc1cccc2sc(N3CCN(C(=O)C4CC4)CC3)nc12 | -15.9% | – |
| Cc1cn([C@H]2CC(F)[C@@H](CO)O2)c(=O)[nH]c1=O (some centres undefined) | 8.73% [at 12.7 µM] | – |
| COc1ccc(S(=O)(=O)N2CCOC23CCN(S(=O)(=O)c2ccc([N+](=O)[O-])cc2)CC3)cc1 | -2.42% [at 0.501 µM] | – |
| COc1ccc(Cl)cc1NC(=O)C1CC(=O)N(c2ccc(F)cc2)C1 (centres undefined) | -1.46% [at 12.7 µM] | – |
| COc1ccc(C(=O)Nc2cc(C)ccc2NC(=O)COc2ccccc2)cc1 | 22.1% | – |
| O=C(Nc1ccc(C(=O)NCc2ccccc2Cl)cc1)C1=CSCCO1 | 13.9% | – |
| Cc1[nH]n(-c2ccccc2)c(=O)c1N=Nc1ccccc1C(=O)N1CCCCC1 | -2.74% | – |
| Cc1ccc(C(=O)OCC(=O)NCc2cc(C)c(O)c(C)c2)cc1S(=O)(=O)N1CCCCC1 | 5% | – |
| CCN(CC)S(=O)(=O)c1ccc(N2CCN(C)CC2)c(NC(=O)Nc2ccccc2F)c1 | – | 39.8 µM (active) |
| O=C(Nc1nnc(C2=COCCO2)o1)c1ccc([N+](=O)[O-])s1 | – | 44.7 µM (active) |
| COc1cccc(OC)c1C(=O)N1CCN(Cc2cccnc2)CC1 | – | 7.08 µM (active) |
| Cc1ccc(NS(=O)(=O)c2cccs2)cc1S(=O)(=O)N1CCCCCC1 | 5.06% [at 102 µM] | – |
| CN=C1C=C/C(=N/N=c2\ccn(O)cc2C)C=C1C | – | 7.94 µM (active) |
| Cc1ccc2nc(COc3cccc(NC(=O)c4cccc(Cl)c4)c3)cc(=O)n2c1 | 15.9% | – |
| Cc1n[nH]c(=O)nc1N/N=C/c1cccs1 | 16.1% [at 102 µM] | – |
| CCOc1ccc(C(NC(=O)c2cc(OC)c(OC)c(OC)c2)c2cc(Cl)c3cccnc3c2O)cc1 (centres undefined) | 32.7% | – |
